Only a selection was taken, and hits are over-represented in it overall.
CendR NRP1 mod: alters CendR peptide binding to human NRP-1; 360,000 compounds, 0.85% hits; AID 602438; FAM-RPARPAR peptide binding to NRP-1, fluorescence polarization; inhibition, % at 25 µM; O14786;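 active = inhibition or corrected inhibition above about 18%, plus a signal ratio from 0.5 to 1.5, limit read from the data, passing the limit was not always enough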
Target sequence (O14786 whole entry, looked up): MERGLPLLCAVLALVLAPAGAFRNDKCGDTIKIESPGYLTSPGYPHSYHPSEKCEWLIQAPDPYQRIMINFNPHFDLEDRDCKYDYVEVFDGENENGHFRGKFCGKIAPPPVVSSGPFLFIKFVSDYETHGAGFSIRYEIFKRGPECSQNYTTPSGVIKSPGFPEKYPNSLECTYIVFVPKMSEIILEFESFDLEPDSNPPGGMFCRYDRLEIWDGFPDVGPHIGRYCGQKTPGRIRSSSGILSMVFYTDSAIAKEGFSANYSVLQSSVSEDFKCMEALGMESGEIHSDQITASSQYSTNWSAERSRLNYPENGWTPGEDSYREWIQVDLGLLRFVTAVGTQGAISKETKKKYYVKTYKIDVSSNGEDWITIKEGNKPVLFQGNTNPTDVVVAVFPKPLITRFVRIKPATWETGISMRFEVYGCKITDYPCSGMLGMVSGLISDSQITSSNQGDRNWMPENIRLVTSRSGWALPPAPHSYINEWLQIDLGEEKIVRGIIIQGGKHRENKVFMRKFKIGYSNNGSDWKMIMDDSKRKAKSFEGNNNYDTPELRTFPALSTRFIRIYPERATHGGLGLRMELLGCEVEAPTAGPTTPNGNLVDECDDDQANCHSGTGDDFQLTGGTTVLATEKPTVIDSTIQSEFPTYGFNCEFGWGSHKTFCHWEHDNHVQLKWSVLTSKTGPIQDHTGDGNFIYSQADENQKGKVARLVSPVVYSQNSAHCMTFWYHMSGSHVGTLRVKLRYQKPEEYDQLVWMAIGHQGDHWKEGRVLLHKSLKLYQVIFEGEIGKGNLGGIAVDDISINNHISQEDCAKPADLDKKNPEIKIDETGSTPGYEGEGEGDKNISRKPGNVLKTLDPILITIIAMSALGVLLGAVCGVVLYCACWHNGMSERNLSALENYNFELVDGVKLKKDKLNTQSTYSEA
PDI inh: PDI (human) enzyme inhibition | inhibition, % at 10 µM | P07237 | PDI insulin aggregation turbidity, A650, 90 min | 350,000 compounds, 0.052% hits | AID 588391;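 active = mean inhibition across replicates of 30% or more, whatever share of single replicates reach that level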
ERp5 inh: blocks human ERp5 reductase activity on insulin | 350,000 compounds, 0.05% hits | Q15084 | inhibition, % at 9.99 µM | ERp5 insulin aggregation, absorbance 650 nm, 90 min;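 active = mean replicate inhibition above about 25%, with every replicate also reaching it, limit read from the data, passing the limit was not always enough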
PglD inh: inhibitors of Campylobacter jejuni PglD acetyltransferase | inhibition, % at 12.5 µM | 360,000 compounds, 0.098% hits | purified PglD enzyme, DTNB colorimetric CoA detection | AID 602405; in the data active = inhibition above about 16%, passing the limit was not always enough
ARNT TACC3 PPI: disrupts binding between human ARNT and TACC3 | Q9Y6A5 | AlphaScreen His-ARNT PAS-B/GST-TACC3 binding, luminescence; TACC3 fragment carries E629A point mutation | inhibition, % at 9.99 µM | 390,000 compounds, 0.66% hits | AID 623870;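 active = mean inhibition of replicates at least 50% and at least half of replicates each reaching 50%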;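 also: 0% = complete ARNT plus TACC3 wells and 100% = ARNT alone without TACC3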
ALR H2O2 inh: blocks human ALR sulfhydryl oxidase activity. P55789. purified ALR, DTT oxidation, H2O2 HRP-luminol luminescence. inhibition, % (concentration not given with the values). 290,000 compounds, 3.8% hits;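 active = mean replicate inhibition above about 79%, with every replicate also reaching it, limit read from the data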
* hit, by the source's call; ? = inconclusive; nt = not tested or not shown.

SMILES	CendR NRP1 mod	PDI inh	ERp5 inh	PglD inh	ARNT TACC3 PPI	ALR H2O2 inh
CCc1n[nH]c(=S)n1/N=C/c1cc(OC)cc([N+](=O)[O-])c1O	47*	-1	nt	nt	nt	17
CC(C)CC#Cc1ccc2c(c1)O[C@@H](CN(C)C(=O)c1cccnc1)[C@@H](C)CN([C@H](C)CO)S2(=O)=O	nt	nt	0	-1	1	nt
COC(=O)CNc1ccc2c(c1)OCO2	25*	-11	nt	5	nt	7
CC(C)(C)NC(=O)CSc1nc(Cc2ccccc2)nc2ccccc12	10	4	0	1	-4	98*
CC(=O)c1cccc(NC(=O)Nc2cccs2)c1	-9	1	nt	-6	4	96*
COc1cccc(CN2CCN(c3ncccn3)CC2)c1	-8	10	nt	4	-6	-11
CCC1=C(OC(=O)N(CC)CC)N2C(=O)OC(=NCC3CC3)[C@]2(Cc2ccccc2)[C@H]2C1=CC[C@H]1C(=O)N(CC)C(=O)[C@H]12	14	3	4	0	7	-3
CC1CCN(C(=O)c2[nH]cnc2C(=O)NC2CCN(C(=O)OC(C)(C)C)CC2)CC1	29*	-6	3	-4	-6	-3
Cc1cc(N2C(=O)C(O)=C(C(=O)c3cc4ccccc4o3)C2c2ccc([N+](=O)[O-])cc2)no1 (stereo unspecified)	10	-6	1	-4	0	98*
Oc1ccc(-c2cn3cc(C(F)(F)F)ccc3n2)cc1	-59	-10	nt	nt	-19	90*
c1ccc2c(c1)nnn2CNc1nccs1	-2	-7	?	nt	-1	99*
CC(C)NC(=O)N(C)C[C@@H]1Oc2cc(-c3ccncc3)ccc2S(=O)(=O)N([C@H](C)CO)C[C@H]1C	nt	nt	7	-2	0	nt
OCCc1ccc(O)cc1	0	-9	-5	3	1	22
NC(=O)c1c(NC(=S)Nc2ccc(F)cc2)sc2c1CCCC2	1	2	-2	1	0	90*
CCC1=C(OC(=O)N(CC)CC)N2C(=O)OC(=NCCc3c[nH]c4ccccc34)[C@]2(C)[C@H]2C1=CC[C@H]1C(=O)N(C)C(=O)[C@H]12	19	5	-1	3	7	-25
O=C(OCCN1C(=O)c2ccccc2C1=O)c1cc2ccccc2o1	13	-5	-4	1	7	-3
COc1ccc(NC(=O)Nc2ccc3c(c2)C(=O)N([C@@H](C)CO)C[C@H](C)[C@H](CN(C)S(=O)(=O)c2ccccc2)O3)cc1	nt	nt	-1	-5	-1	nt
CC(C)c1cn(CC[C@@H]2CC[C@H](NS(=O)(=O)c3ccc(Cl)cc3)[C@@H](CO)O2)nn1	nt	nt	0	1	nt	nt
O=C(CSc1ccccc1)N1CCc2ccccc21	-2	-4	nt	5	14	-11
C[C@H](CO)N1C[C@H](C)[C@@H](CN(C)CC2CCCCC2)Oc2ccc(NC(=O)CCN3CCOCC3)cc2CC1=O	nt	nt	4	-2	1	nt
CN(C)S(=O)(=O)c1ccc(C(=O)Nc2nnc(SCC(=O)NCC3CCCO3)s2)cc1 (stereo unspecified)	-3	1	-4	1	-1	94*
C[C@@H]1CN([C@@H](C)CO)C(=O)c2cc(NC(=O)Cc3cn(C)c4ccccc34)ccc2O[C@H]1CN(C)C(=O)Nc1ccc(F)cc1	nt	nt	2	2	11	nt
COc1ccc(N=c2sc3ccccc3n2C)cc1	-2	-2	nt	-4	2	98*
COc1cc(NC(C)CCc2ccccc2)cc(OC)c1OC (stereo unspecified)	5	-3	3	-3	9	88*
CCOc1ccc(-c2n[nH]c(=S)n2Cc2ccccc2)cc1	5	-3	3	-9	-9	nt
CC(C)(C)NC(=S)NNC(=O)c1ccc2ncccc2c1	-4	4	3	1	5	69
COc1ccc(-c2cn(CCN)c(-c3ccncc3)n2)cc1	14	0	8	8	-25	0
CCCC(=O)Nc1ccc2c(c1)C(=O)N(C)C[C@H](OC)[C@@H](C)CN(C(=O)c1ccncc1)[C@H](C)CO2	nt	nt	0	-3	-8	nt
O=C(c1ccco1)N1CCN=C1SCc1ccccc1Cl	7	-6	-3	1	-8	99*
Cc1ccc(OCC(=O)NNC(=S)NC(=O)c2cccs2)c(C)c1	8	2	-2	-3	-1	98*

Screening results deposited in PubChem by several laboratories.
